Here are results for twelve compounds from PubChem BioAssay (NCI).

Compounds without any hit were thinned out: in the full panel of roughly 83,000, 20% have a hit.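 Cells were grown in 96-well plates and exposed to the test compound at a single concentration for 48 hours; results are reported as percent growth, with values below 10 considered active.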 Unmarked numbers belong to inactive results. The source made the active and inactive calls.

Some test systems named below: DU-145 prostate; K-562 leukemia; MALME-3M melanoma; MDA-MB-231 breast; RXF 393 renal; SF-268 CNS; SF-295 CNS; SF-539 CNS; UACC-257 melanoma; M14 melanoma.
Assay in all cases: NCI-60 one-dose screen, 48 h (100 = growth as untreated, 0 = no growth, -100 = all killed)
Settings in all cases: 10 µM unless noted

Regarding `N#C/C(=C\c1ccc(-c2ccccc2)o1)c1nc(-c2ccco2)cs1`, the growth was 107% in the assay on DU-145 prostate; 93.2% with K-562 leukemia; 94.8% with MALME-3M melanoma; 86.3% in the assay on MDA-MB-231 breast; 105% with RXF 393 renal; 101% in the assay on SF-268 CNS. Also, the growth in the assay on SF-295 CNS is 97.6%; in the assay on SF-539 CNS, 94.9%; in the assay on UACC-257 melanoma it was 103%; in the assay on M14 melanoma it was 93.8%.
Take `C[C@@H](Oc1ccc(C(=O)NS(=O)(=O)C(C)(C)C)cc1C(F)(F)F)c1ccc(Oc2ccccc2)cn1`: the growth in the assay with DU-145 prostate was 79.6%; with K-562 leukemia, 19.9%; in the assay with MALME-3M melanoma, 44.4%; in the assay on MDA-MB-231 breast it was 68.9%; with RXF 393 renal, -12.5% (active); with SF-268 CNS it was 54.3%. The growth with SF-295 CNS was 22.2%; in the assay on SF-539 CNS it was 29.8%; in the assay with UACC-257 melanoma, 51.5%; with M14 melanoma it was 22.8%.
Turning to `CC1(C)NCCC[C@]2(C)[C@H]3CC[C@@H]4[C@H]5[C@H](C(=O)/C=C/c6ccccn6)CC[C@]5(CO)CC[C@@]4(C)[C@]3(C)CC[C@@H]12`, the growth with DU-145 prostate is 67.7%; with K-562 leukemia, -2.17% (active); with MALME-3M melanoma, 73.6%; in the assay with MDA-MB-231 breast, 71.1%; in the assay on RXF 393 renal it was 56.7%; in the assay on SF-268 CNS it was 78.7%. Further, the growth in the assay with SF-295 CNS was 88.8%; with SF-539 CNS, 86.1%; in the assay on UACC-257 melanoma, 64%; in the assay with M14 melanoma it was 61.1%.
Take `COc1cc(/C=N/Nc2ncnc3c2c(C)nn3-c2ccc(F)cc2)ccc1O`: the growth in the assay with DU-145 prostate was 87.6%; with K-562 leukemia, 75.8%; in the assay on MALME-3M melanoma it was 112%; with MDA-MB-231 breast it was 84.5%; in the assay with RXF 393 renal, 95.1%; in the assay with SF-268 CNS it was 71%. Also, the growth in the assay with SF-295 CNS is 106%; in the assay with SF-539 CNS, 96.2%; in the assay on UACC-257 melanoma, 114%; in the assay with M14 melanoma, 102%.
`Cc1cc(Cl)nc(N(CCCNc2ccnc3cc(Cl)ccc23)Cc2ccco2)n1`: the growth is 46.2% with DU-145 prostate; 0.302% (active) with K-562 leukemia; 4.4% (active) in the assay on MALME-3M melanoma; 22.9% with MDA-MB-231 breast; 26.6% in the assay on RXF 393 renal; 52.5% in the assay with SF-268 CNS. Further, the growth was 20.6% in the assay with SF-295 CNS, 20.1% in the assay with SF-539 CNS, 23.3% in the assay with UACC-257 melanoma and -6.17% (active) in the assay with M14 melanoma.
On to `COc1ccc2c(c1)c(-c1nc(-c3c[nH]c4ncccc34)cs1)cn2CCCN1CCCCC1`, for which the growth in the assay with DU-145 prostate is 46.1%; with K-562 leukemia, -58.8% (active); with MALME-3M melanoma it was -70.9% (active); in the assay with MDA-MB-231 breast, 29.3%; in the assay on RXF 393 renal, 35.9%; in the assay with SF-268 CNS, 52.7%. Besides, the growth is 68.2% in the assay on SF-295 CNS, -63.6% (active) in the assay on SF-539 CNS, 71.8% in the assay with UACC-257 melanoma and -84.1% (active) in the assay with M14 melanoma.
As to `CC(C)(C)c1ccc(OCCCCCCCN2CCNCC2)cc1`, the growth was 45.6% with DU-145 prostate; 0.406% (active) in the assay with K-562 leukemia; -50.4% (active) in the assay with MALME-3M melanoma; 19.3% in the assay on MDA-MB-231 breast; 28.2% in the assay on RXF 393 renal; 59.5% with SF-268 CNS. In addition, the growth is 17.3% in the assay on SF-295 CNS, 67.3% with SF-539 CNS, 48.2% with UACC-257 melanoma and 45.2% in the assay with M14 melanoma.
In the case of `CC(=O)O[C@H]1CC[C@]2(C)[C@H]3C(=O)C=C4[C@@H]5C[C@](C)(C(=O)N6CCCNCC6)CC[C@]5(C)CC[C@@]4(C)[C@]3(C)CC[C@H]2C1(C)C`, the growth with DU-145 prostate was 4.85% (active); in the assay on K-562 leukemia, -11.3% (active); in the assay on MALME-3M melanoma it was -71.7% (active); in the assay on MDA-MB-231 breast, -84.6% (active); in the assay on RXF 393 renal it was -89.4% (active); in the assay with SF-268 CNS it was 69.6%. Besides, the growth was 60.2% in the assay with SF-295 CNS, -92.9% (active) with SF-539 CNS, 75.7% in the assay with UACC-257 melanoma and 6.84% (active) with M14 melanoma.
`Nc1c2c(nc3ccc(Br)cc13)CC(c1ccccc1)CC2=O` (stereo not given): the growth was 24.2% in the assay on DU-145 prostate; 13.4% with K-562 leukemia; 51.9% in the assay on MALME-3M melanoma; 59.6% in the assay on MDA-MB-231 breast; 21.8% in the assay on RXF 393 renal; 73.3% in the assay with SF-268 CNS. Moreover, the growth in the assay with SF-295 CNS is 9.76% (active); in the assay with SF-539 CNS, 20%; in the assay with UACC-257 melanoma, 86.3%; in the assay with M14 melanoma, 17.8%.
For the compound `Cc1nn(-c2ccc(Cl)cc2)c(=O)n1CCn1cnc2ccccc21`, the growth with DU-145 prostate was 114%; in the assay with K-562 leukemia it was 97.1%; with MALME-3M melanoma, 109%; in the assay on MDA-MB-231 breast, 111%; with RXF 393 renal it was 107%; in the assay with SF-268 CNS, 107%. For the same compound, the growth was 82.8% in the assay with SF-295 CNS, 101% with SF-539 CNS, 103% in the assay on UACC-257 melanoma and 96.7% in the assay on M14 melanoma.
In the case of `O=C1/C(=C\C(Cl)=C/c2ccc([N+](=O)[O-])cc2)SC(=S)N1CCc1ccc(O)cc1`, the growth in the assay on DU-145 prostate is 5.69% (active); in the assay on K-562 leukemia, 6.62% (active); in the assay on MALME-3M melanoma it was -64.5% (active); in the assay with MDA-MB-231 breast, 6.88% (active); in the assay on RXF 393 renal it was -72.5% (active); in the assay on SF-268 CNS, 9.96% (active). Besides, the growth in the assay with SF-295 CNS was -31.4% (active); with SF-539 CNS, -75.4% (active); with UACC-257 melanoma, 4.06% (active); in the assay with M14 melanoma it was -27.5% (active).
As for `Cc1cc(N2CCCC2)nc(N(CCNc2ccnc3cc(Cl)ccc23)Cc2ccco2)n1`, the growth in the assay with DU-145 prostate was 50.3%; in the assay on K-562 leukemia it was -1.93% (active); in the assay on MALME-3M melanoma, 28.2%; in the assay on MDA-MB-231 breast, 11.7%; with RXF 393 renal, -0.497% (active); in the assay with SF-268 CNS, 55.5%. Besides, the growth is 18.8% in the assay with SF-295 CNS, -10.7% (active) in the assay with SF-539 CNS, 69.8% in the assay on UACC-257 melanoma and -63.2% (active) in the assay on M14 melanoma.
